{"source": "PubChem BioAssay (EPA / NIEHS)", "note": "Inconclusive results are not listed. Activity calls are given as the source filed them. The calls were made as follows: active = hit-call score of the fitted dose curve at least 0.9, where 1 is the maximum; inconclusive = response in the unintended direction; inactive = score below 0.9.", "data": [{"biological_target": "Cellular tumor antigen p53 (Homo sapiens) (UniProt P04637)", "sequence (P04637 whole entry, looked up)": "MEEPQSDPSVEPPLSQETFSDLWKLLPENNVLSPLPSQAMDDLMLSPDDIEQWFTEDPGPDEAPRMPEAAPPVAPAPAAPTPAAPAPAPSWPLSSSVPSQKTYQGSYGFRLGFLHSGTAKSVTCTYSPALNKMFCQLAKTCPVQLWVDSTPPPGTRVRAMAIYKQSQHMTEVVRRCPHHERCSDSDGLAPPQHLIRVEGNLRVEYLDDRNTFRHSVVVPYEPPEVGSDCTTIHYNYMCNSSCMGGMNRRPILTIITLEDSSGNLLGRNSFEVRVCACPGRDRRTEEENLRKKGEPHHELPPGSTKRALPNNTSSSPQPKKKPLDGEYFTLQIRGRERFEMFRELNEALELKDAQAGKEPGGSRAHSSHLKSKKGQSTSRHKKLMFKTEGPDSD", "assay": "TOX21_p53_BLA_p5_ratio: Tox21 HCT-116 p53 Agonism Beta-lactamase Assay, Ratio, Phase 5 (AID 2283599)", "outline": "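Beta-lactamase reporter ratio (blue 460 nm over green 530 nm, 405 nm excitation) after 2 h CCF4-AM loading, in HCT-116 cells exposed 16 h at 37 C to compounds pinned at 217-fold dilution. Increases relative to DMSO baseline scored.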", "values": [{"smiles": "C=C1CC2C3CCC4=CC(=O)C=C[C@]4(C)[C@@]3(F)[C@@H](O)C[C@]2(C)[C@@]1(O)C(=O)COC(C)=O", "note": "(stereo partly drawn)", "outcome": "inactive"}, {"smiles": "Cc1c(C)c2c(c(C)c1OC(=O)CCC(=O)OCCO)CCC(C)(CCCC(C)CCCC(C)CCCC(C)C)O2", "note": "(stereo not drawn)", "AC50": "16.2 µM (active)"}, {"smiles": "C[C@H](CCC(=O)O)[C@H]1CC[C@H]2[C@@H]3[C@H](O)C[C@@H]4C[C@H](O)CC[C@]4(C)[C@H]3C[C@H](O)[C@]12C", "outcome": "inactive"}, {"smiles": "CCCCCCCCCCCCCC[N+](C)(C)Cc1ccccc1", "AC50": "40.8 µM (active)"}, {"smiles": "CC(=NO)C(C)=NO", "outcome": "inactive"}, {"smiles": "CC1CCCNC1", "note": "(stereo not drawn)", "outcome": "inactive"}, {"smiles": "CC(C)[N+](C)(C)CC(O)COc1cccc2ccccc12", "note": "(stereo not drawn)", "outcome": "inactive"}, {"smiles": "CC(=O)c1ccc2c(c1)N(CCCN1CCC(CCO)CC1)c1ccccc1S2", "outcome": "inactive"}]}]}
